Drawing on PubChem BioAssay (EPA / NIEHS), this text covers AC50 and outcome for ten compounds.

Inconclusive results are not listed. Calls of active or inactive are those of the source. The calls were made as follows: active = hit-call score of the fitted dose curve at least 0.9, where 1 is the maximum; inconclusive = response in the unintended direction; inactive = score below 0.9.

For this experiment, the target named is rat Serotonin, 5-Hydroxytryptamine Receptor (5HT), Non-Selective Binding, Htr1a (gene 24473) (UniProt P19327). Description: NVS_GPCR_r5HT_NonSelective: NovaScreen (NVS) G Protein-Coupled Receptor Assay for rat Serotonin, 5-Hydroxytryptamine Receptor (5HT), Non-Selective Binding (AID 2283295). As to the method: NVS_GPCR_r5HT_NonSelective is a biochemical, single-readout assay that uses extracted gene-proteins from Rat cortical membranes in a tissue-based cell-free assay. Measurements were taken 1 hour after chemical dosing in a 48-well plate.NVS_GPCR_r5HT_NonSelective is one of one assay component(s) measured or calculated from the NVS_GPCR_r5HT_NonSelective assay. It is designed to make measurements of radioligand binding, a form of binding reporter, as detected with scintillation counting signals by Filter-based radiodetection technology.Data from the assay component NVS_GPCR_r5HT_NonSelective was analyzed into 1 assay endpoint. This assay endpoint, NVS_GPCR_r5HT_NonSelective, was analyzed in the positive analysis fitting direction relative to DMSO as the negative control and baseline of activity. Using a type of binding reporter, loss-of-signal activity can be used to understand changes in the binding as they relate to the gene Htr1a. Furthermore, this assay endpoint can be referred to as a primary readout, because the performed assay has only produced 1 assay endpoint. To generalize the intended target to other relatable targets, this assay endpoint is annotated to the gpcr intended target family, where the subfamily is rhodopsin-like receptor.
Chain of rat Serotonin, 5-Hydroxytryptamine Receptor (5HT), Non-Selective Binding, Htr1a (gene 24473) (P19327 whole entry, looked up): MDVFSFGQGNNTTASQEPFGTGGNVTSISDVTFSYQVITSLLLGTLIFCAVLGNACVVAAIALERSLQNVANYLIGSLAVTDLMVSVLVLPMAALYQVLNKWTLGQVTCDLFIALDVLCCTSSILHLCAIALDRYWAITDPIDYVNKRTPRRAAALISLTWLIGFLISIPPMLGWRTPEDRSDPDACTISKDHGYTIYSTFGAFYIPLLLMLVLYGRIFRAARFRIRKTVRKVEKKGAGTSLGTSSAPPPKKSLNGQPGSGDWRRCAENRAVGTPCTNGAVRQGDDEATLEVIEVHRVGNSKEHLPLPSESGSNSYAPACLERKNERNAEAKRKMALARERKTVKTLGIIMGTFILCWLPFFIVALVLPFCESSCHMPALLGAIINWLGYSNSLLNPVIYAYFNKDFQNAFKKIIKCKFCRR
Binding assays used specific radioligands (tritiated, iodinated) with non-radioactive competitive displacement ligands in agonist or antagonist protocols (as indicated) and various reference compounds and inhibitors to titrate specific binding to receptors and transporters. Most enzyme assays (CYPs, kinases, phosphatases, proteases, HDACs) used recombinant protein and specific substrates (fluorescence mostly, some colorimetric and radioactive) and inhibitors, followed by a biochemical separation of substrate and product. All assays for the biochemical HTS were initially run in duplicate at a single concentration (10 uM for CYP450 assays and 25 uM for all others). […] Each assay was run with positive and negative controls, and concurrent controls on every plate. The follow-up (secondary) screen tested active chemical-pairs in concentration series, as well as a few additional assays not tested in the primary screen, some selected negative inactives, and several cases re-run in the concentration series for confirmatory purposes.
Turning to `CN(C)C(=O)NC1(c2ccccc2)CCN(CC[C@@]2(c3ccc(F)c(F)c3)CN(C(=O)c3ccccc3)CCO2)CC1`, the concentration at half-maximal activity (AC50) is 5.72 µM (active).
As for `CSc1ccc(Oc2ccc(S(N)(=O)=O)cc2CN(C)C)cc1C`, the half-maximal activity concentration (AC50) is 13.5 µM (active).
The same measure, in the same setting: the figure for `CCN(CC)CCOc1ccc(C(=C(Cl)c2ccccc2)c2ccccc2)cc1` is 21 µM (active); for `CN(C)CCCN1c2ccccc2Sc2ccc(Cl)cc21` it is 0.331 µM (active).
`CCCCc1nc2cccnc2n1Cc1ccc(-c2ccccc2-c2nnn[nH]2)cc1`: the compound was called inactive.
With `COc1ccc(OC(F)(F)F)cc1CN[C@H]1CCCN[C@H]1c1ccccc1`, the AC50 was 12.1 µM (active).
On the same count and under the same terms, the figure for `O=C(N[C@@H](c1ccccc1)[C@@H]1CCCCN1)c1cccc(C(F)(F)F)c1Cl` is 2.1 µM (active).
Consider `Cc1cc(SC2=C(O)C[C@@](CCc3ccc(N)cc3)(C(C)C)OC2=O)c(C(C)(C)C)cc1CO`, for which the call was inactive.
Turning to `CCc1nc(N)nc(N)c1-c1ccc(Cl)cc1`, the concentration at half-maximal activity (AC50) was 11.6 µM (active).
`CN(C)C(=O)NC1(c2ccccc2)CCN(CCC[C@]2(c3ccc(Cl)c(Cl)c3)CCCN(C(=O)c3ccccc3)C2)CC1`: the call was inactive.
